# Records with an inconclusive call do not appear. The source made the active and inactive calls. The calls were made as follows: active = hit-call score of the fitted dose curve at least 0.9, where 1 is the maximum; inconclusive = response in the unintended direction; inactive = score below 0.9.
# Experiments:
# [1] = TOX21_p53_BLA_p2_viability: Viability Assessment in the Tox21 HCT-116 p53 Agonism Beta-lactamase Assay, Phase 2 (AID 2283591);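 also: compound exposure lasted 16 h at 37 °C; actives lower the ATP signal meaning cytotoxicity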
# Method in brief: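 Cytotoxicity readout: CellTiter-Glo ATP luminescence, 30 min at room temperature, after the beta-lactamase read. Cells were HCT116 exposed 16 h at 37C to compounds pin-transferred at 217-fold dilution from DMSO stocks.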
# [2] = molecular target: Cellular tumor antigen p53 (Homo sapiens) (UniProt P04637); assay: TOX21_p53_BLA_p2_ratio: Tox21 HCT-116 p53 Agonism Beta-lactamase Assay, Ratio, Phase 2 (AID 2283592)
# Method in brief: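 Ratio endpoint: beta-lactamase cleavage of CCF4-AM, blue (460 nm) over green (530 nm). HCT116 reporter line; 16 h treatment, 37C; substrate 2 h RT.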
# [3] = TOX21_p53_BLA_p3_viability: Viability Assessment in the Tox21 HCT-116 p53 Agonism Beta-lactamase Assay, Phase 3 (AID 2283593);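 also: cells exposed to compound for 16 h before reading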
# Method in brief: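 Cellular ATP was quantified by CellTiter-Glo luminescence, read after 30 min at room temperature. Beforehand, HCT116 cells (4000/well) received compound 5 h post-seeding, 217-fold diluted from DMSO, then incubated 16 h at 37C.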
# [4] = molecular target: Cellular tumor antigen p53 (Homo sapiens) (UniProt P04637); assay: TOX21_p53_BLA_p3_ratio: Tox21 HCT-116 p53 Agonism Beta-lactamase Assay, Ratio, Phase 3 (AID 2283596)
# Method in brief: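 Cells were seeded at 4000/well, rested 5 h at 37C, then dosed with DMSO compound solutions (217-fold dilution) for 16 h. CCF4-AM substrate was loaded for 2 h at room temperature, and the 460/530 nm emission ratio was fitted for gain of signal versus DMSO.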
# [5] = TOX21_p53_BLA_p4_viability: Viability Assessment in the Tox21 HCT-116 p53 Agonism Beta-lactamase Assay, Phase 4 (AID 2283597);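 also: hits lower the luminescence signal meaning cytotoxicity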
# Method in brief: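 Cytotoxicity was inferred from loss of CellTiter-Glo luminescence. HCT116 cells had been dosed with compounds after 5 h plating, incubated 16 h at 37C and 5% CO2, and exposed to the CCF4-AM substrate for 2 h.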
# [6] = molecular target: Cellular tumor antigen p53 (Homo sapiens) (UniProt P04637); assay: TOX21_p53_BLA_p5_ratio: Tox21 HCT-116 p53 Agonism Beta-lactamase Assay, Ratio, Phase 5 (AID 2283599)
# Method in brief: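 Beta-lactamase reporter ratio (blue 460 nm over green 530 nm, 405 nm excitation) after 2 h CCF4-AM loading, in HCT-116 cells exposed 16 h at 37 C to compounds pinned at 217-fold dilution. Increases relative to DMSO baseline scored.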
# [7] = molecular target: Cellular tumor antigen p53 (Homo sapiens) (UniProt P04637); assay: TOX21_p53_BLA_p4_ratio: Tox21 HCT-116 p53 Agonism Beta-lactamase Assay, Ratio, Phase 4 (AID 2283601)
# Method in brief: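 Signal is the blue/green (460nm/530nm) ratio of cleaved versus uncleaved CCF4-AM substrate, read after 2 h substrate loading. Cells were HCT116 carrying the p53-responsive beta-lactamase reporter, dosed 16 h at 37C, 5% CO2; CellTiter-Glo measured in parallel.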
# [8] = TOX21_p53_BLA_p5_viability: Viability Assessment in the Tox21 HCT-116 p53 Agonism Beta-lactamase Assay, Phase 5 (AID 2283600)
# Method in brief: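 Luciferase-coupled ATP quantitation of cells treated for 16 h (37C, 5% CO2) with test chemicals delivered in DMSO via a 217-fold dilution; 4000 cells/well; reagent incubated 30 min at room temperature before luminescence reading.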
# Cellular tumor antigen p53 (Homo sapiens), sequence (P04637 whole entry, looked up): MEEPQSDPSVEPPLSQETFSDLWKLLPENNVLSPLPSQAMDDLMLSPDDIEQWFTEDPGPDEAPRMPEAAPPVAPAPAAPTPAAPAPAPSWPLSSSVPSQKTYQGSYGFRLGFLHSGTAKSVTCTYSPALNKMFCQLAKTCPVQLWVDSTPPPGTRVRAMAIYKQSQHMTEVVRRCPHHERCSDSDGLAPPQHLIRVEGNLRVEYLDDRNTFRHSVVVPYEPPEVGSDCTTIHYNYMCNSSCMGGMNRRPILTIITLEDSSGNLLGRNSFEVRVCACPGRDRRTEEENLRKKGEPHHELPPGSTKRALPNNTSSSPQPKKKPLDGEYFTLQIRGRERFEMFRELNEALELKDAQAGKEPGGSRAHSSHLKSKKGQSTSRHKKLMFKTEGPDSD
structure (smiles),measurement,setting,value
N#CCCSCCC#N,outcome,[1],inactive
same,outcome,[2],inactive
same,outcome,[3],inactive
same,outcome,[4],inactive
same,outcome,[5],inactive
same,outcome,[6],inactive
same,outcome,[7],inactive
CC(C)CCON=O,outcome,[1],inactive
same,outcome,[2],inactive
same,outcome,[3],inactive
same,outcome,[4],inactive
same,outcome,[6],inactive
same,outcome,[8],inactive
same,outcome,[7],inactive
CCCCCc1cc(O)c2c(c1)OC(C)(C)[C@@H]1CCC(C)=C[C@@H]21,AC50,[1],24.4 µM (active)
same,AC50,[2],41.7 µM (active)
same,AC50,[3],23.4 µM (active)
same,AC50,[4],40.4 µM (active)
same,AC50,[5],21.4 µM (active)
same,AC50,[6],43.1 µM (active)
same,AC50,[7],40 µM (active)
CN[C@@H]1C[C@@H](c2ccc(Cl)c(Cl)c2)c2ccccc21,outcome,[1],inactive
same,outcome,[2],inactive
same,outcome,[3],inactive
same,outcome,[4],inactive
same,AC50,[5],33.9 µM (active)
same,outcome,[6],inactive
same,outcome,[7],inactive
CCCCC#N,outcome,[1],inactive
same,outcome,[2],inactive
same,outcome,[3],inactive
same,outcome,[4],inactive
same,outcome,[5],inactive
same,outcome,[8],inactive
same,outcome,[7],inactive
O=CC(Br)(Br)Br,outcome,[1],inactive
same,AC50,[2],82.7 µM (active)
same,outcome,[3],inactive
same,outcome,[4],inactive
same,AC50,[6],29.9 µM (active)

# — PubChem BioAssay (EPA / NIEHS)
